Measured values: the supplement of paper PMC10849652
Targets with a hit are over-represented here; the source holds about 7,900 in all. About 0.6% of all pairs of compound and target were hits.

Compound: COc1cc2ncnc(Nc3ccc(F)c(Cl)c3)c2cc1OCCCN1CCOCC1 [gefitinib]
Experiment: log2 fold change, soluble protein after heating vs DMSO (PISA); higher = thermal stabilisation; K562 cells, 10 uM, 30 min; active = over 0.2 and 3.5 SD of the protein, either way, in both replicates (recomputed)
Summary of the method: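 Soluble protein was defined as the supernatant after 21,000xg for 90 min. It came from K562 cells at 2×10^6 cells/mL given 10 μM compound for 30 min, heated in aliquots for 3 min across 48°C-58°C, pooled, and extracted in PBS with 0.5% NP-40 at 4°C, and was quantified by TMTpro 16plex LC-MS/MS with equalised channel sums. Thermal stability against control samples, from duplicates, is reported as log2 fold change.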

Chain of UniProt P61024 (P61024 whole entry, looked up): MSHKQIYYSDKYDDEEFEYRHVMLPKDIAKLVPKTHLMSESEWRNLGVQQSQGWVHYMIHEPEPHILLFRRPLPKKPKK
Chain of UniProt Q9NYV4 (Q9NYV4 whole entry, looked up): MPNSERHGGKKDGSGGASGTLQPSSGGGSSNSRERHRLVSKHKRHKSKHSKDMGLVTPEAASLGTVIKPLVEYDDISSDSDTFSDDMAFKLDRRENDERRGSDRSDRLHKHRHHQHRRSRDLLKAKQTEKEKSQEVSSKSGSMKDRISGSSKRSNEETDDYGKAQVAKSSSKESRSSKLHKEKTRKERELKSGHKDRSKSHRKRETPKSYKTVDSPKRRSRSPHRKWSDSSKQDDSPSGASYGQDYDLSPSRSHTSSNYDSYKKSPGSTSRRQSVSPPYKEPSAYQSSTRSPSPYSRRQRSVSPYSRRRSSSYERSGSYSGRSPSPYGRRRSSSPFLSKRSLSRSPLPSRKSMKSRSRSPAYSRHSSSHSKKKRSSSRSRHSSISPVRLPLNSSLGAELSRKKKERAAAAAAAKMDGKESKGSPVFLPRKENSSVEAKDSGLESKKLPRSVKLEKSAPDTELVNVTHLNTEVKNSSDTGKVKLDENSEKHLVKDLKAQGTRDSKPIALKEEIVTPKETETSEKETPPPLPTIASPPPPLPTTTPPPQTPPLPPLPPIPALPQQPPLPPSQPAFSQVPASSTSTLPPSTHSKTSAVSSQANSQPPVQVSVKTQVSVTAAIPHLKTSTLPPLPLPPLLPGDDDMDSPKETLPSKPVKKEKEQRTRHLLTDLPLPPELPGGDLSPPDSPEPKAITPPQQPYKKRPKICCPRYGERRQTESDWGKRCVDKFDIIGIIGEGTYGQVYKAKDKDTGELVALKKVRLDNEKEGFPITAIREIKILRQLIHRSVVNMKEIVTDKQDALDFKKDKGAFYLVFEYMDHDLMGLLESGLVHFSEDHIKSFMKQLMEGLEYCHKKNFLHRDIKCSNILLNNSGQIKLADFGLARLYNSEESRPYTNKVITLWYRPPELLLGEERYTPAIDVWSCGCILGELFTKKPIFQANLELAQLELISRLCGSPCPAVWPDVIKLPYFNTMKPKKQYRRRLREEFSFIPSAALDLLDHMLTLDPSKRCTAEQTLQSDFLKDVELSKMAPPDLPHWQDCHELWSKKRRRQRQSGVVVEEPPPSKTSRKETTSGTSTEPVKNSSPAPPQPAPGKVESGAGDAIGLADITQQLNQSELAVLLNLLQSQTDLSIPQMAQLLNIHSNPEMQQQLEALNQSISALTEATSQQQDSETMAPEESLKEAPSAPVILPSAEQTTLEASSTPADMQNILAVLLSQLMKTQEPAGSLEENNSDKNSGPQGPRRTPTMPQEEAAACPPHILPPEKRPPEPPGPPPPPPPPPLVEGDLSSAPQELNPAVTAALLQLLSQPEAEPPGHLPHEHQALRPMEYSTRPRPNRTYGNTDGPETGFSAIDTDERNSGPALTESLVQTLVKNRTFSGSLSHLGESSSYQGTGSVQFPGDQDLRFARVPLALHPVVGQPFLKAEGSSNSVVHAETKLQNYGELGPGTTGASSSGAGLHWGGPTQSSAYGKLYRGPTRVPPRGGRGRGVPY
Chain of UniProt P08174 (P08174 whole entry, looked up): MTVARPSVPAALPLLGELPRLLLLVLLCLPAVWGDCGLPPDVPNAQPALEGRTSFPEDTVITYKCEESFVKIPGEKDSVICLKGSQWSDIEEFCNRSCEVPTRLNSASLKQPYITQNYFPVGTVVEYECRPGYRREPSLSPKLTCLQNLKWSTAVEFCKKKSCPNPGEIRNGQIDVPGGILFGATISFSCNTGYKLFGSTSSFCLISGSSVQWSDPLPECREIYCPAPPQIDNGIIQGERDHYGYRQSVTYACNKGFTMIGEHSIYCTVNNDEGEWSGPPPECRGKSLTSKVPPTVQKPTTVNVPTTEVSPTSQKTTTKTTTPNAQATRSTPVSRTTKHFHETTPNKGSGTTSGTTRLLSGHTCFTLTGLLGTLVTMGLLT
Chain of UniProt Q9P031 (Q9P031 whole entry, looked up): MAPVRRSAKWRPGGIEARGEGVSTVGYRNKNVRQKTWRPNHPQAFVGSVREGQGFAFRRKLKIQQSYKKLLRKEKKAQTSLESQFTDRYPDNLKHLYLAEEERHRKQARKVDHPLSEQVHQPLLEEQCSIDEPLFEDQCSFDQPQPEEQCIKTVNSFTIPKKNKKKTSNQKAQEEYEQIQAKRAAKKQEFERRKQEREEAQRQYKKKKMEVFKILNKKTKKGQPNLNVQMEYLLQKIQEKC
Chain of UniProt Q96JB5 (Q96JB5 whole entry, looked up): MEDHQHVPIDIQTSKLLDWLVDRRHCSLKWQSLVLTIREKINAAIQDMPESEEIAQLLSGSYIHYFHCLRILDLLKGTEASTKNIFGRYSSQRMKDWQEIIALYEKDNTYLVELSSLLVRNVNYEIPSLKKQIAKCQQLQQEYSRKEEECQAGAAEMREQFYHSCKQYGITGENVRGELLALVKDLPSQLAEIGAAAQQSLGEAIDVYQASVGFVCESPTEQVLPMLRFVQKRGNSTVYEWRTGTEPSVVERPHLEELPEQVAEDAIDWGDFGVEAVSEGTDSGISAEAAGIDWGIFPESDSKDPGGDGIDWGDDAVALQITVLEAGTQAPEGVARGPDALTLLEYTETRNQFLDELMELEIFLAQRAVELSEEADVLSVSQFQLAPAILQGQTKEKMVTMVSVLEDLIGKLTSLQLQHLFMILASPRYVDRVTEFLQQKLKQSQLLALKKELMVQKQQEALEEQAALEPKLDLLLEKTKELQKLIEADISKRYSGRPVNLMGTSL
Chain of UniProt Q5T6V5 (Q5T6V5 whole entry, looked up): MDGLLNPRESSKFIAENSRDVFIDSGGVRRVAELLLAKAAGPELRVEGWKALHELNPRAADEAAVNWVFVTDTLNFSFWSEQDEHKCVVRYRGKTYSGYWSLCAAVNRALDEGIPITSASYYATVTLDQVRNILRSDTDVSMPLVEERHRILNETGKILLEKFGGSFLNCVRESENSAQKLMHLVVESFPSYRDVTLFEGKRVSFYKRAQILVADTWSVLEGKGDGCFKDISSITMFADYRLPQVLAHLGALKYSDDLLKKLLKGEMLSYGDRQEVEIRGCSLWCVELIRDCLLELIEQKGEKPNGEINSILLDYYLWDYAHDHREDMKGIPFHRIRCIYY
Chain of UniProt P19397 (P19397 whole entry, looked up): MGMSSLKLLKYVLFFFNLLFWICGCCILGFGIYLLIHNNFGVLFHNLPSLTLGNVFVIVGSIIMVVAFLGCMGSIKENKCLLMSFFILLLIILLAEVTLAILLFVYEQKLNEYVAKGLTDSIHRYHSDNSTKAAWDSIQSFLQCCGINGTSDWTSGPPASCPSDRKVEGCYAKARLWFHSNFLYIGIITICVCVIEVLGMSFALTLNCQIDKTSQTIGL
Chain of UniProt Q00535 (Q00535 whole entry, looked up): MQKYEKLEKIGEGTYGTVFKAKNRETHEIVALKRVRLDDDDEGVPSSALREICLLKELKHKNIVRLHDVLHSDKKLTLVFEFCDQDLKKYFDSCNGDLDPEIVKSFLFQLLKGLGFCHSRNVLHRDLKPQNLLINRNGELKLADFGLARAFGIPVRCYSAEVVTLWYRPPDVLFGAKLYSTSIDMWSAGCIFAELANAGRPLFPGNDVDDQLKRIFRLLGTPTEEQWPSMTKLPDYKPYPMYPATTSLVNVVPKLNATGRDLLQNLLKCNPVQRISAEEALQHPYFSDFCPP
Chain of UniProt P41208 (P41208 whole entry, looked up): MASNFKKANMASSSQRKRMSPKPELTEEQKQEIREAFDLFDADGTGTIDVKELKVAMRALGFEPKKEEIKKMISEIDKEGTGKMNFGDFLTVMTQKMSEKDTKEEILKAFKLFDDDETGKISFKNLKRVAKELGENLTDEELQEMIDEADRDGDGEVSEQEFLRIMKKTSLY
Chain of UniProt O95319 (O95319 whole entry, looked up): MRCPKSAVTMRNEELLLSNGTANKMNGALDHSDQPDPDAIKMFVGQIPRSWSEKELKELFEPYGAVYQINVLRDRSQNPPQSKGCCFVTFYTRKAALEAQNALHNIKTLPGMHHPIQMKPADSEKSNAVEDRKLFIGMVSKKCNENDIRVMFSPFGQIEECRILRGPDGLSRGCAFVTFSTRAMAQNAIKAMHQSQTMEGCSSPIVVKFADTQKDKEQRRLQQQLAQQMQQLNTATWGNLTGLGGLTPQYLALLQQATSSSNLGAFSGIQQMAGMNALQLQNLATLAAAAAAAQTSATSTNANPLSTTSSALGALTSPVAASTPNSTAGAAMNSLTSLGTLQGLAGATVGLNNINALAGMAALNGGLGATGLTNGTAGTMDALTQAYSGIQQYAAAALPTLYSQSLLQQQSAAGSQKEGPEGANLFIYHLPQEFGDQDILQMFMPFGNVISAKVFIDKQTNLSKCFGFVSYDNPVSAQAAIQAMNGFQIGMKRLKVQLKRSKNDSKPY
Chain of UniProt Q96MX0 (Q96MX0 whole entry, looked up): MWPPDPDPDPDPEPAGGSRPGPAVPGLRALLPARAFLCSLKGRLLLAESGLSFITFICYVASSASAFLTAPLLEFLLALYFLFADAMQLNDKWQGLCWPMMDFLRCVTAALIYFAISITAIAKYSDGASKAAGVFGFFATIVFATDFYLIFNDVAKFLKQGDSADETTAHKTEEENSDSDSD
Chain of UniProt O14757 (O14757 whole entry, looked up): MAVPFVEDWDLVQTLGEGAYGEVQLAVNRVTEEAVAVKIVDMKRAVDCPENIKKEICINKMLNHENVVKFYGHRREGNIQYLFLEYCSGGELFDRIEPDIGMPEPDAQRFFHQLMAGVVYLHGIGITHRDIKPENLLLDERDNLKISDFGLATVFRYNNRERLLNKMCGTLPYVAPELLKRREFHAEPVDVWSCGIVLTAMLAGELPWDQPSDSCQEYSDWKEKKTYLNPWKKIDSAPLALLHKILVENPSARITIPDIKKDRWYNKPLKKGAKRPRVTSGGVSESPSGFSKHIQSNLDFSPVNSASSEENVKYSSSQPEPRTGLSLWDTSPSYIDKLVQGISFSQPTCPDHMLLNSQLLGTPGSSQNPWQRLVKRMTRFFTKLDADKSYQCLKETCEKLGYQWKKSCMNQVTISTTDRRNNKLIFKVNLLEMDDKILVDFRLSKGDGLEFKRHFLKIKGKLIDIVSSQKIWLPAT

log2 fold change, inactive:
CSNK1D (UniProt P48730) -0.006
C9orf72 (UniProt Q96LT7) -0.034
CKS1B (UniProt P61024) -0.008
CDC123 (UniProt O75794) -0.057
CASP2 (UniProt P42575) -0.082
C4orf33 (UniProt Q8N1A6) 0.029
CCNK isoform 4 (UniProt O75909) -0.014
CDK12 (UniProt Q9NYV4) 0.005
COX5B (UniProt P10606) 0.011
CELF2 isoform 3 (UniProt O95319) -0.027
CDK5 (UniProt Q00535) 0.002
CDK6 (UniProt Q00534) 0
CMTM3 (UniProt Q96MX0) 0.021
COQ9 (UniProt O75208) 0.025
CHEK1 (UniProt O14757) -0.06
CBS (UniProt P35520) 0.007
CPT1A (UniProt P50416) 0.028
CDK5RAP1 (UniProt Q96SZ6) -0.074
CES2 isoform 4 (UniProt O00748) 0.03
COX6B1 (UniProt P14854) 0.036
CTBS (UniProt Q01459) 0.01
CNOT1 (UniProt A5YKK6) -0.021
CETN2 (UniProt P41208) 0.019
COMMD2 (UniProt Q86X83) 0.018
CCZ1 (UniProt P86791) 0.013
CA1 (UniProt P00915) 0.022
CDK13 (UniProt Q14004) 0.001
CPD (UniProt O75976) 0.007
CDKN2AIP (UniProt Q9NXV6) 0.038
CD151 (UniProt P48509) 0.001
CDK5RAP3 isoform 4 (UniProt Q96JB5) 0.024
CD53 (UniProt P19397) 0.053
CD55 isoform 7 (UniProt P08174) 0.104
C9orf64 (UniProt Q5T6V5) -0.062
CNOT2 (UniProt Q9NZN8) 0.017
CCDC59 (UniProt Q9P031) -0.066
